Source: PubChem BioAssay AID1347165 (National Center for Advancing Translational Sciences (NCATS), 2019)
Out of some 220,000 compounds screened, about 5,700 (2.6%) were called active. Inconclusive results (about 18%) are left out. The call rests on the fitted dose curve; in most records, active means well fitted inhibition curve with a large enough effect; inconclusive means small, poorly fitted or top-dose-only effect; inactive means no such curve, though single readings can be large or run the other way. What follows is part of a selection rich in actives, with near analogues and random picks from the rest.

What follows are molecules tested against Lysine-specific demethylase 5B (Homo sapiens) (UniProt Q9UGL1) (assay: Primary screen for KDM5B Histone Demethylases FDH-coupled qHTS). Settings: FDH-coupled NADH fluorescence (FDH is formaldehyde dehydrogenase); series mostly up to 57.7 µM; activity change, negative = inhibition: at the top concentration.
Summary of the method: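 Compound dilutions met 200 nM (final) KDM5BΔAP for 10 min at room temperature before substrate addition. The substrate mix held 12.5 µM H3K4me3 with cofactors 25 µM α-ketoglutarate and 50 µM Fe²⁺. NADH signal gain over 30 min defined activity.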
Further: nearly all actives have a fitted effect of over 70% in size.
Potency means the concentration at half of the fitted maximal effect.
Wherever activity change, negative = inhibition is given: 0% is about no effect.

Chain of Lysine-specific demethylase 5B (Homo sapiens) (Q9UGL1 whole entry, looked up): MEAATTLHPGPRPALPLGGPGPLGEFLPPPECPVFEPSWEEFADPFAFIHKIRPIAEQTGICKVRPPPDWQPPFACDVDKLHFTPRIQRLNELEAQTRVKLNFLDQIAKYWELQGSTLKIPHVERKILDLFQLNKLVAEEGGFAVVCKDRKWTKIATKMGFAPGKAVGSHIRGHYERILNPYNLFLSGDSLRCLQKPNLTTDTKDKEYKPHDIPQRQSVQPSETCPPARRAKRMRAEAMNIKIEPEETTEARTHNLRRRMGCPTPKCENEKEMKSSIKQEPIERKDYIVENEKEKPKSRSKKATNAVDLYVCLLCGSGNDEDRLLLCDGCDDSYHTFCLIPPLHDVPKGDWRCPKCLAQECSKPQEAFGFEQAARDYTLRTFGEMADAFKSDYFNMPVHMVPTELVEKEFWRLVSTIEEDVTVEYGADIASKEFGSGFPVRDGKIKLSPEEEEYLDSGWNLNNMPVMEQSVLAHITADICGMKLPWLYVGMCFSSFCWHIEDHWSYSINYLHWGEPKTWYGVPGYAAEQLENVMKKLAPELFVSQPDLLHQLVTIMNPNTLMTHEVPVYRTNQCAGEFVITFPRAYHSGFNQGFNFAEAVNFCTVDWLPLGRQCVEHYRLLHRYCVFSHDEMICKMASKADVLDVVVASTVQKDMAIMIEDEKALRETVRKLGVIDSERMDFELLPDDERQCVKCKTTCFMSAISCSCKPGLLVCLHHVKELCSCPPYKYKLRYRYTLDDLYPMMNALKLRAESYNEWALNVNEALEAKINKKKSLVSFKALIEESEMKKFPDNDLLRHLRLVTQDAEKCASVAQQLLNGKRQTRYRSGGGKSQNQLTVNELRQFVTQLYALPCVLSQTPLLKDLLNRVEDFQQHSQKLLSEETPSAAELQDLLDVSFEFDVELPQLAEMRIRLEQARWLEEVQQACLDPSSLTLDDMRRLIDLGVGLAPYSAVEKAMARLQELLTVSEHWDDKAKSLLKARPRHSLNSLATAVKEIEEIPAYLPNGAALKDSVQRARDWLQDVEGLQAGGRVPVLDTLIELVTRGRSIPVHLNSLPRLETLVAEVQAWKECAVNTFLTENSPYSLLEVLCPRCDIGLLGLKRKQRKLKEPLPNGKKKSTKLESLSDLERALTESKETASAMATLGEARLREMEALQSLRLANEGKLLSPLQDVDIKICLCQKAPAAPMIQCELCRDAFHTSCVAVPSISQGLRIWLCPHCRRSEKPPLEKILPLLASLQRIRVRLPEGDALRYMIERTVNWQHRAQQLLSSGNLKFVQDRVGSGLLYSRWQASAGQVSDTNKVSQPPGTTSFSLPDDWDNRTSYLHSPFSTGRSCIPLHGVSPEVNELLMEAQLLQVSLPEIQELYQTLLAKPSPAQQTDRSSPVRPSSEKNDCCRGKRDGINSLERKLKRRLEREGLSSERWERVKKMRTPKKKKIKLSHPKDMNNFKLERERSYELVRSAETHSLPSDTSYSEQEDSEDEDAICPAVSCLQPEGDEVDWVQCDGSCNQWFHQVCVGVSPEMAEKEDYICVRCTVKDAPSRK

Potency, active:
COc1ccc(-n2nc(-c3ccccc3)n(CC(=O)N(C)CC(C)C)c2=O)cc1 31.6 µM
CC1(C(=O)NCc2ccc3c(c2)OCO3)CCc2cnc(NCc3ccccc3)nc21 (centres undefined) 25.1 µM
CC(=O)N[C@H]1CN(c2cncc(C(=O)N3CCCC3)n2)C[C@@H]1C1CC1 28.2 µM
COc1ccc(OC)c(NC(=O)c2cc3n(n2)CC(c2ccc(Cl)cc2)OC3)c1 (centres undefined) 25.1 µM
CC(C)c1nc2nccc(-c3ccc4c(c3)OCCCO4)n2n1 22.4 µM
O[C@@H]1C[C@@H](c2nc(-c3ccc4c(c3)OCO4)no2)N(Cc2ccc(-c3ccccn3)cc2)C1 25.1 µM
C=CCCC(CN1CCCC1)Oc1cncc(C(=O)N2CCCC2)n1 (centres undefined) 8.91 µM
COc1ccc(-c2nc(C3CC(=O)N(c4ccc(F)c(Cl)c4)C3)no2)cc1OC (centres undefined) 31.6 µM
COc1ccc2c(c1)OCC(C(=O)NCc1cc3cc(OC)ccc3[nH]1)C2 (centres undefined) 25.1 µM
COc1cccc(CN2CCN(C(=O)c3cnc4ccccn4c3=O)CC2=O)c1 28.2 µM
Cc1cnc(C)c(N2CCN(C(=O)[C@H]3CC[C@@H](N)C3)CC2)n1 22.4 µM
CN(C)C(=O)c1nc(-c2ccc(Cl)cc2Cl)c2cnccn12 100 µM

Activity change, negative = inhibition, inactive:
N#CC1=C(N)Oc2n[nH]c(-c3ccc4c(c3)OCO4)c2C1c1cccc(O)c1 (centres undefined) -29.3%
CCOC(=O)N1CCN(Cc2cc(=O)oc3ccc(C)cc23)CC1 -1.64%
COc1ccccc1NC(=O)CSC1=Nc2ccccc2C2=NC(CC(=O)NCc3cccs3)C(=O)N12 (centres undefined) -5.93%
CC(=O)Oc1ccc(C(=O)Nc2ccc(O)c(-c3nc4ccccc4o3)c2)cc1 1.74%
CC(C)n1cnnc1CC1CCN(C(=O)CCCc2ccccc2)C1 (centres undefined) -17.5%
COc1cccc(N(CC(=O)NC2CCCC2)C(=O)Cn2nnc(-c3ccc(C)o3)n2)c1 8.14%
N#CCc1ccc(OCC(O)Cn2cnc3ccc(Cl)cc3c2=O)cc1 (centres undefined) 4.38%
Cc1cccc(OC(C)C(=O)Nc2cc(-c3ccc(F)c(F)c3)no2)c1C (centres undefined) -3.36%
COc1ccc(C)cc1CN1CCN(C(=O)Nc2cccc(C)c2)CC1 12.6%
O=C1CC(c2noc(-c3ccc(F)c(Cl)c3)n2)CN1c1ccc(F)cc1 (centres undefined) -32.5%
O=S(=O)(N[C@@H]1CCOC[C@H]1Oc1ccccn1)c1ccc(Cl)s1 22%
COc1ccc(OC)c(S(=O)(=O)N2CCCC(C(=O)NCCc3ccccc3)C2)c1 (centres undefined) 26.3%
COc1cccc(/C=C/C(=O)c2nc3ccccc3s2)c1OC(F)F -17%
CCCn1nc(C(=O)OCC(=O)N2CCc3ccccc32)c2ccccc2c1=O 24.1%
Cc1ccc(CNC(=O)Cn2c(=O)ccc3cc(S(=O)(=O)N4CCC(C)CC4)ccc32)o1 -0.492%
COCCNC(=O)c1cc(-c2cccc(Cl)c2)on1 -6.23%
CCC(C)NC(=O)c1sccc1-c1ccccc1 (centres undefined) -1.07%
CCn1cc(C(=O)N2C[C@@H](COCC3CC3)[C@H](c3ccccn3)C2)cn1 17.8%
O=C(Cn1cccc1-c1nc(-c2ccccc2)no1)Nc1ccccc1F 6.26%
Nc1nc2ccc([N+](=O)[O-])cc2[n+]([O-])n1 -18%
CSc1ccc(CCNc2nc(-c3ccccc3F)no2)cc1 7.2%
COc1ccc(NC(=O)CSc2nccn2-c2cccc(C(F)(F)F)c2)cc1 2.82%
Cn1cc(-c2ccccc2)cc1C(=O)NCc1ccc(N2CCOCC2)cc1 -31.6%
O=C(NCc1c[nH]c2ncccc12)c1ccccc1F 36.6% [at 86.2 µM]
CCOC(=O)N1CCN(Cc2cc(=O)oc3c(C)c(C)cc(C)c23)CC1 7.55%
O=C(COC(=O)Cc1ccc(Cl)c(Cl)c1)NCc1ccc(F)cc1 5.54%
O=C(c1cccnc1)N1CCC2(CCCN(C3CCOCC3)C2=O)C1 (centres undefined) 10.8%
N[C@@H]1CC[C@H](C(=O)N2CCN(CCCOc3ccc(F)cc3)CC2)C1 -4.43%
CCOC(=O)N1CCC(NC(=O)CS(=O)Cc2nc(-c3ccccc3F)oc2C)CC1 (centres undefined) 4.01%
CCn1cc(-c2ccc(C)cc2)cc1C(=O)NCc1cccnc1 1.22%
COC(=O)c1ccc(COc2c(Cl)cccc2Cl)cc1 16.2%
O=C(COc1ccccc1)N1CC2(C1)CN(Cc1ccc(Cl)cc1)C(=O)O2 -3.94% [at 86.2 µM]
O=C(c1ccccc1F)N1CCC2(CC1)C(=O)Nc1ccccc12 -1.94% [at 149 µM]
CCOC(=O)CN1C(=O)C2(CC(=O)Nc3[nH]ncc32)c2ccccc21 (centres undefined) 5%
Cc1ccc(-c2nc(C3CC(=O)N(c4ccc(Cl)cc4)C3)no2)cc1C (centres undefined) -7.68%
O=S(=O)(c1ccc(Cl)cc1)c1nc(-c2ccco2)oc1N1CCCCC1 -11.1%
Cn1c(COc2ccccc2Cl)nnc1SCCn1cccn1 21%
N#C/C(=C/c1cccnc1)C(=O)NCCc1ccccc1 6.13%
CCCNc1c(NC(=O)Nc2ccccc2)c(=O)oc2ccccc12 2.4%
O=C(c1cnc[nH]1)N1C[C@@H](COCC2CC2)[C@H](c2ccccn2)C1 -21.9%
COCCn1c(-c2cccc(OC)c2)cnc1NC(=O)NCCc1ccccc1 -4.88%
O=S(=O)(NCCc1csc2nc(-c3ccccc3)nn12)c1cc(Cl)ccc1Cl 5.42%
